Measurements as given in PubChem BioAssay (NCI).
Compounds without any hit were thinned out: in the full panel of roughly 79,000, 15% have a hit. Unmarked numbers belong to inactive results. The source made the active and inactive calls. No stated cut-off is given here; in the data, active means growth inhibition above about 70%; inactive means the rest.

Experiment: NCI Yeast Anticancer Drug Screen. Data for the mec2-1 strain (AID 157)
Settings: S. cerevisiae mec2-1 strain, at 50.0 µM (retest, dose inferred, filed as 5.0), active compounds read high
In short: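 Mutant yeast (mec2-1) grown with compound; growth inhibition relative to vehicle control reported.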

Which growth inhibition does the source give for `CCN(CC)CC[n+]1ccc2c(C)c3[nH]c4ccc(O)cc4c3c(C)c2c1` here?
The growth inhibition was 4%.

With `O=[n+]1c2ccc(Cl)cc2n([O-])c2ccc(Cl)cc21` as the compound, how does the growth inhibition read?
Its growth inhibition is -5%.

Which growth inhibition does the source give for `CCOP(=O)(OCC)C(Cc1ccccc1)N=C(c1ccccc1)c1ccccc1` (centres undefined) here?
Its growth inhibition is 4%.

For `CC[C@@]1(O)C(=O)OCc2c1cc1n(c2=O)Cc2cc3c(N)cccc3nc2-1`, which growth inhibition is on record?
The growth inhibition was 5%.

Which growth inhibition does the source give for `COC1C=COC2(C)Oc3c(C)c(O)c4c(c3C2=O)/C(=N/C2CCC(O)OC2C)C=C(NC(=O)/C(C)=C\C(=O)C2CC2C(O)C(C)C(O)C(C)C(OC(C)=O)C1C)C4=O` (centres undefined) here?
Its growth inhibition is 27%.

Which growth inhibition does the source give for `COc1cc2c(c(OC)c1OC)-c1c(cc3c(c1OC)OCO3)CC(C)C(C)(O)C2OC(=O)c1ccccc1` (centres undefined) here?
The growth inhibition was 13%.

Which growth inhibition does the source give for `O=c1ssc2ncccc12` here?
The growth inhibition was 96% (active).

Which growth inhibition does the source give for `O=C1C2C(C(=O)N1c1ccc(OCc3ccccc3)cc1)C1c3ccccc3C2C2CCCCN21` (centres undefined) here?
Its growth inhibition is 19%.

With `COc1ccc(-c2cn(-c3ccc(I)cc3)c3ncnc(N)c23)cc1` as the compound, how does the growth inhibition read?
Its growth inhibition is 78% (active).

With `CCOC(=O)C(NC(=O)c1ccccc1)(N1CCN(c2cc3c(cc2F)c(=O)c(C(=O)O)cn3C2CC2)CC1)C(F)(F)F` (centres undefined) as the compound, how does the growth inhibition read?
Its growth inhibition is -27%.

Which growth inhibition does the source give for `C/C(=N\O)C1CC2C=C(C#N)C1N(Cc1ccccc1)C2` (centres undefined) here?
Its growth inhibition is -13%.

With `CC/C(=C(\c1ccccc1)c1ccc(OCCN(C)C)cc1)c1ccccc1` as the compound, how does the growth inhibition read?
The growth inhibition was 99% (active).

Which growth inhibition does the source give for `COc1ccccc1N=NC(C(=O)c1ccccc1)C(=O)c1ccccc1` here?
Its growth inhibition is 96% (active).

For `CC(O)C(O)C(O)C(/C=N\Nc1ccccc1)=N/Nc1ccccc1` (centres undefined), which growth inhibition is on record?
Its growth inhibition is 51%.
